IL-1B inflam inh = inhibitors of inflammasome signaling (IL-1 beta secretion). activity change, % at 57.5 µM. AID 743279. 360,000 tested, 4.7% active. THP-1 LPS/ATP IL-1B secretion, AlphaLISA, 16 h; active compounds read low; in the data active = activity change below about -50%; inconclusive = mostly about -30% to -49%; note: % is set by controls: 0 for no effect and ±100 for the full control effect
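Secreted IL-1B measured by AlphaLISA bead assay after 16 h compound exposure of THP-1 cells; compounds (final up to 57.5 uM) added 1 h before LPS (250 ng/mL) and ATP (1.25 mM) stimulation; lower signal means less secretion.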
ATXN viability = viability counter-screen for ATXN expression inhibitors. AID 651635. Potency, µM (top dose mostly 56.7 µM), most hits filed as cytotoxic. S2 cells (HEK-293 line with an ATXN2-luciferase reporter) viability, CellTiter-Fluor protease fluorescence, 24 h. 400,000 tested, 0.49% active; note: potency is the fitted concentration of half-maximal effect; nearly all actives have a fitted effect of over 40% in size
TGFb inhibitor = inhibitors of TGF-b signaling; HepG2 CAGA-GFP TGF-b/SMAD3 reporter, GFP fluorescence, 18 h; TGF-beta stimulated, 500 pg/mL final; Potency, µM (highest dose often 46.1 µM), for the others: top-dose activity, negative = inhibition, actives largely listed as inhibitors; 410,000 tested, 1.2% active; AID 588855; note: potency is the fitted concentration of half-maximal effect; % is set by controls: 0 for no effect and ±100 for the full control effect; nearly all actives have a fitted effect of over 65% in size
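Using HEPG2 CAGA-GFP reporter cells at 1000 cells/well, we pinned test compounds, stimulated with recombinant TGF-beta (500 pg/mL final) and measured total well GFP after 18 h.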
ATXN2 expr inh = ATXN2 expression inhibition | HEK-293 ATXN2-luciferase reporter, luminescence, 24 h | Potency, µM (titrated, usually from 57 µM), for the others: at the top dose activity change, negative = inhibition, actives largely listed as inhibitors | 360,000 tested, 0.72% active | AID 1745845; note: potency is the fitted concentration of half-maximal effect; % is set by controls: 0 for no effect and ±100 for the full control effect; nearly all actives have a fitted effect of over 55% in size
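qHTS (up to 57 uM final) was run with 24 h compound exposure of reporter cells at 37 °C. Each well was multiplexed: SteadyGlo luminescence measured ATXN2-luciferase expression after a fluorogenic Gly-Phe-AFC viability readout (25 uM final).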
HepG2 tox = kills HepG2 cells in TGF-b inhibitor counter-screen | Potency, µM (top dose mostly 46.1 µM), without a hit: at the highest dose activity change, negative = cytotoxicity, usual class: cytotoxic | HepG2 CAGA-GFP viability, ATP luminescence, 18 h | 410,000 tested, 0.76% active | AID 588856; note: potency is the fitted concentration of half-maximal effect
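CellTiter-Glo luminescence gave cytotoxicity after 18 hours at 37 degrees C. The cells were HepG2 CAGA-GFP in 1% FBS DMEM, stimulated with 500 pg/mL TGF-beta after compound addition. %Activity was normalised to no-cell wells (complete cell-killing) and DMSO (no toxicity), and curves were fitted and classified.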
An asterisk follows results filed as active. An excerpt weighted towards active compounds, which were near 5.7% of everything screened. Unless noted, calls come from the whole dose curve; as a rule, active = well fitted curve in the direction sought with a large enough effect; inconclusive = small, poorly fitted or top-dose-only effect, or another doubt; inactive = no such curve, though single readings can be large; an effect the other way counts as inactive or inconclusive.

CCCCOC(=O)c1ccc(NC(=O)c2ccc3c(c2)CCN3S(=O)(=O)c2ccccc2)cc1 was read as TGFb inhibitor -1.4% and HepG2 tox -11.4%.
CCn1c(=N)n(CC(O)c2ccccc2)c2ccccc21 (stereo unspecified) was read as IL-1B inflam inh -5.3, ATXN viability inactive, TGFb inhibitor -1.1%, ATXN2 expr inh -11.5% and HepG2 tox -19.4%.
`COc1ccccc1-c1noc(-c2ccc(NC3CCCC3)c([N+](=O)[O-])c2)n1` gave ATXN viability inactive, TGFb inhibitor -10.2%, ATXN2 expr inh 37.3% and HepG2 tox -2.4%.
CC(=O)NC(c1ccc(Cl)cc1)c1ccc2cccnc2c1O (stereo unspecified) was read as IL-1B inflam inh 83.2, ATXN viability inconclusive, TGFb inhibitor inconclusive and HepG2 tox -17.8%.
`CCc1ccccc1N1CC(c2nc3ccccc3n2CCOc2ccc(Cl)c(C)c2)CC1=O` (stereo unspecified) gave ATXN viability inconclusive, TGFb inhibitor 11.2µM*, ATXN2 expr inh inconclusive and HepG2 tox 10µM*.
Screening O=C(c1cc(C2CC2)on1)N1CCCC(N2CCN(c3cccc(C(F)(F)F)c3)CC2)C1 (stereo unspecified) returned IL-1B inflam inh -58.2*, ATXN viability inactive, TGFb inhibitor inconclusive, ATXN2 expr inh -12.9% and HepG2 tox -20.4%.
`C[C@H](CO)N1C[C@H](C)[C@@H](CN(C)C(=O)Nc2ccc(C(F)(F)F)cc2)Oc2ccc(NC(=O)Nc3ccc(C(F)(F)F)cc3)cc2C1=O` gave IL-1B inflam inh inconclusive, ATXN viability inconclusive, TGFb inhibitor inconclusive, ATXN2 expr inh inconclusive and HepG2 tox 2.3%.
Screening COc1ccc(-c2c[n+]3c(n2-c2ccc(C)cc2)CCCCC3)cc1 returned IL-1B inflam inh -78.9*, ATXN viability inconclusive, TGFb inhibitor inconclusive, ATXN2 expr inh inconclusive and HepG2 tox -25.2%.
Screening CC1CN(CC(=O)NCCC2COc3ccccc3O2)Cc2cc(Cl)ccc2O1 (stereo unspecified) returned ATXN viability inactive.
For CCCCCCSc1cc(-c2nc3cnccn3c2NCCCC)ccc1OC the results were IL-1B inflam inh inconclusive, TGFb inhibitor inconclusive, ATXN2 expr inh inconclusive and HepG2 tox -112.5%.
For CCN1CCC(n2cc(CNc3cc(Cl)c4ncc(C#N)c(Nc5ccc(F)c(Cl)c5)c4c3)nn2)CC1 the results were ATXN2 expr inh -18.8%.
`COc1ccc(CNC(=S)NCc2ccc(OC(C)C)cc2)cc1` gave IL-1B inflam inh -2.4, ATXN viability inactive, TGFb inhibitor -17.5%, ATXN2 expr inh -9.3% and HepG2 tox 17.8µM*.
O=C(Nc1ccc(N2CCCC2)c(Cl)c1)c1cccnc1 was read as IL-1B inflam inh -29.9, ATXN viability inconclusive, TGFb inhibitor 6.3%, ATXN2 expr inh 45.3% and HepG2 tox -4.4%.
Screening O=C1CC(c2ccccc2)CC(O)=C1C=NCCc1ccccc1 (stereo unspecified) returned IL-1B inflam inh -18.4, ATXN viability inactive, TGFb inhibitor -29.2%, ATXN2 expr inh 4.7% and HepG2 tox 15.5%.
O=C(Nc1cccc(C(=O)NC2CC2)c1)c1ccc(Cl)c(S(=O)(=O)N2CCOCC2)c1 was read as IL-1B inflam inh 15.0, ATXN viability inconclusive, TGFb inhibitor 9.2% and HepG2 tox 2.7%.
For COc1ccc(CC(N)c2csc(NC(=O)c3ccccc3)n2)cc1 (stereo unspecified) the results were IL-1B inflam inh inconclusive, ATXN viability inconclusive, TGFb inhibitor -6.6%, ATXN2 expr inh -23.8% and HepG2 tox -34.8%.
`CCOc1cccc(CN2CCCC(N3CCN(c4cccc(Cl)c4)CC3)C2)c1O` (stereo unspecified) gave IL-1B inflam inh -72.0*, ATXN viability inactive, TGFb inhibitor 11.6%, ATXN2 expr inh inconclusive and HepG2 tox -25.7%.
Screening COc1cc2c(Oc3ccc(-c4cnc(Nc5ccc(F)cc5)n(C)c4=O)cc3F)ccnc2cc1OCCCN1CCOCC1 returned ATXN2 expr inh 24.3µM*.
For Cc1ccc(NC(=O)CSC(N)=O)cc1Cl the results were IL-1B inflam inh -50.7*, ATXN viability inactive, TGFb inhibitor 1.8%, ATXN2 expr inh -23.3% and HepG2 tox 2.2%.
For COCCN(Cc1cc2cc(C)ccc2nc1Cl)C(=O)Nc1ccccc1C the results were IL-1B inflam inh -69.6*, ATXN viability inactive, TGFb inhibitor -5.9%, ATXN2 expr inh -0.7% and HepG2 tox -2.1%.
`Cc1cc(C)c(CN2CCN(CCCn3cnc(C(=O)Nc4ccc(C)c(C)c4)n3)CC2)c(C)c1` gave IL-1B inflam inh inconclusive, TGFb inhibitor inconclusive, ATXN2 expr inh inconclusive and HepG2 tox 17.8µM*.
Screening O=C(CCCOc1ccc(Cl)cc1Cl)N/N=C/c1ccccc1 returned IL-1B inflam inh -20.7, ATXN viability inactive, TGFb inhibitor inconclusive, ATXN2 expr inh 8.0% and HepG2 tox -58.2%.
Screening CC(C)(C)Nc1nc(Cl)nc(N(C#N)CN2C(=O)c3ccccc3S2(=O)=O)n1 returned IL-1B inflam inh -100.9*, ATXN viability inactive, TGFb inhibitor inconclusive, ATXN2 expr inh -6.1% and HepG2 tox -16.0%.
COc1cc(-c2nc3ccc(C)cn3c2Nc2ccc(Cl)cc2)ccc1O was read as ATXN viability 15.8µM*, TGFb inhibitor inconclusive, ATXN2 expr inh inconclusive and HepG2 tox 15.8µM*.
FC(F)(F)c1cccc(N2CCN(C(=S)NC3CCCCC3)CC2)c1 was read as IL-1B inflam inh 7.2, ATXN viability inconclusive, TGFb inhibitor inconclusive, ATXN2 expr inh inconclusive and HepG2 tox -26.3%.
NCCSc1c(-c2ccc(F)cc2)[nH]c2ccccc12 was read as IL-1B inflam inh -71.2*, ATXN viability inconclusive, TGFb inhibitor inconclusive and HepG2 tox -22.0%.
For CC(SC1=NCCS1)C(=O)Nc1nnc(-c2ccc(Br)cc2)s1 (stereo unspecified) the results were IL-1B inflam inh -19.6, ATXN viability inconclusive, TGFb inhibitor -11.1%, ATXN2 expr inh -7.7% and HepG2 tox -23.2%.
Screening CCNc1nc(NCc2ccccc2)nc(SCC(=O)Nc2ccccc2)n1 returned IL-1B inflam inh -50.2*, ATXN viability inactive, TGFb inhibitor inconclusive, ATXN2 expr inh -10.3% and HepG2 tox -14.1%.
`O=C(Oc1cccc2cccnc12)c1ccc(N2C(=O)C3C4CCC(C4)C3C2=O)cc1` (stereo unspecified) gave IL-1B inflam inh -95.3*, ATXN viability inactive, TGFb inhibitor inconclusive, ATXN2 expr inh -23.2% and HepG2 tox -74.4%.
`O=S(=O)(Nc1ccc(Cl)cc1NS(=O)(=O)c1ccccc1)c1ccccc1` gave IL-1B inflam inh -6.2, ATXN viability inactive, TGFb inhibitor inconclusive, ATXN2 expr inh -39.0% and HepG2 tox -36.2%.

Screening results: PubChem, National Center for Advancing Translational Sciences (NCATS)
